Rows were chosen to be rich in hits. Some 1.6% of all compounds tested hit in one or more screens of this group.
KCNQ2 block = KCNQ2 (rat) channel inhibition; O88943; CHO-K1 KCNQ2, FluxOR thallium flux, 20 min; active compounds read low; B-score at 10 µM; 1.1% of 310,000 active; AID 2156;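 active = fluorescence ratio B-score at most minus 3 library SDs, with starting brightness B-score within 2 library SDs, cut at about -5.5 in these data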
Target sequence (O88943 whole entry, looked up): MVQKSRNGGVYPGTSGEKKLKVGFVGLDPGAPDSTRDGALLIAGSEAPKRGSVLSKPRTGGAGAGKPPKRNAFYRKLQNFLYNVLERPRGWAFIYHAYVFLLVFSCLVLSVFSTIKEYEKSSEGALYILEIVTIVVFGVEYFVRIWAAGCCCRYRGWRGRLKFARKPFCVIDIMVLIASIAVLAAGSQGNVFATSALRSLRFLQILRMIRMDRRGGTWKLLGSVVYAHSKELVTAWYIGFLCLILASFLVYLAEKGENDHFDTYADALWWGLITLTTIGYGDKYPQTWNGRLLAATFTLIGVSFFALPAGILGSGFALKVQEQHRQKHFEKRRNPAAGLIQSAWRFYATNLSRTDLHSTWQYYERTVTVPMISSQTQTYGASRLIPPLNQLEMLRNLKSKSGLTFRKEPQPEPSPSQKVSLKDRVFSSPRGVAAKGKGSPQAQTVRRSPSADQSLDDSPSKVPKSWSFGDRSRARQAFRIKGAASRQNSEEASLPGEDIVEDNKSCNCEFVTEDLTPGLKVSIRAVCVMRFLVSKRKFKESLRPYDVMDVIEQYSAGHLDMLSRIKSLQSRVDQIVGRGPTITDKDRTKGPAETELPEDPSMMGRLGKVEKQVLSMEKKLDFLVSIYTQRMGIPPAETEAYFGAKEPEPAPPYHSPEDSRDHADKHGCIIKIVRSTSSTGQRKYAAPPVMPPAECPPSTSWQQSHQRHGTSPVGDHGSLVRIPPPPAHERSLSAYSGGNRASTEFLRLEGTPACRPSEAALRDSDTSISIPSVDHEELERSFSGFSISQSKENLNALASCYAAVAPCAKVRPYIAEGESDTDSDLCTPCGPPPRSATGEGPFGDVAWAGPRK
KCNQ2 enhance = enhances the rat KCNQ2 potassium channel; O88943; CHO-K1 KCNQ2, FluxOR thallium flux fluorescence; active compounds read high; B-score at 10 µM; 0.54% of 310,000 active; AID 2239;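 active = fluorescence ratio B-score at least 3 SD of library B-scores, with initial fluorescence B-score within 3 of them, cut at about 5.3 in these data; same plate scores as AID 2156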;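 note: B-score of peak minus minimum over baseline fluorescence ratio after K+ and Tl+ stimulus; positive B-score means potentiation of KCNQ2 with more thallium influx and brighter signal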
Of the large screens only hits and unclear results are named; the others gave an inactive call.

COc1cccc(CN2CCN(C(=O)c3cc(-c4ccccn4)nc4ccc(Cl)cc34)CC2)c1	none (no result: KCNQ2 enhance)
CCN1C(=O)[C@H]2[C@@H](c3ccc(-c4ccc(C(C)=O)cc4)cc3)N3CCC[C@@]3(C(=O)OC)[C@H]2C1=O	none (no result: KCNQ2 enhance)
O/N=C/c1ccc(OCc2ccccc2)c(Br)c1	none (no result: KCNQ2 enhance)
COc1ccccc1CNS(=O)(=O)c1cc2c3c(c1)C(C)C(=O)N3CCC2 (stereo not given)	none (no result: KCNQ2 enhance)
CN1CCN(c2c(/C=N/O)c3ccccc3n2C)CC1	none
Nc1cccc(C(=O)NCCNC(=O)c2cccc(N)c2)c1	none (no result: KCNQ2 enhance)
CCN(CC)CCNC(=O)c1ccc(NC(=O)Cc2ccsc2)cc1	none
CCOC(=O)N1CCC(NC(=O)c2ccccc2C(=O)O)CC1	none
O=C(Cc1ccccc1)NC1CCSc2ccccc21 (stereo not given)	KCNQ2 block -5.8
COc1ccc2sc(NC(=O)c3ccco3)nc2c1	none
CC(C)Cn1c(-c2cc([N+](=O)[O-])ccc2Cl)nc2c1c(=O)[nH]c(=O)n2Cc1ccccc1	KCNQ2 enhance 7.4
O=C(CNC(c1ccccc1)c1ccccc1)Nc1ccccc1-c1ccccc1	KCNQ2 block -6.3
O=C(NCCc1ccccc1Cl)C1CC(=O)N(C2CCCCC2)C1 (stereo not given)	none (no result: KCNQ2 enhance)
COC1=CC(=O)C(O)=C(CCCCCCC/C=C/CCCCCCCC2=C(O)C(=O)C=C(OC)C2=O)C1=O	KCNQ2 block -6.6
Nc1ccc(N=Nc2ccccc2O)c(N)c1	none
COc1cc(CNCc2cccc3ccccc23)cc(OC)c1	none (no result: KCNQ2 enhance)
C=CCn1c(=O)c(C(=O)Nc2ccccc2S(N)(=O)=O)c(O)c2ccccc21	KCNQ2 enhance 5.72
NC(Cc1ccccc1)C(=O)N1CCCCC1 (stereo not given)	none (no result: KCNQ2 enhance)
COc1ccccc1N1CCN(c2nc(C)cc(C)c2C#N)CC1	KCNQ2 block -5.9
Cc1ccccc1NS(=O)(=O)c1ccc(C(=O)NCC(c2ccco2)N2CCCCC2)cc1 (stereo not given)	KCNQ2 block -6.7
CC(C)(C)c1nc(-c2ccccc2)nc2c1OCCC2	none
O=C(COC(=O)C1CCN(c2ccc(C(F)(F)F)cn2)CC1)NCCc1ccccc1	none
COc1cc(NC(=O)c2ccccc2)c(OC)cc1Cl	none (no result: KCNQ2 enhance)
CCn1c(=O)c([N+](=O)[O-])c(NCCN(C)C)c2ccccc21	none (no result: KCNQ2 enhance)
Cc1onc(-c2c(F)cccc2Cl)c1C(=O)O/N=C(\N)c1ccc([N+](=O)[O-])o1	none (no result: KCNQ2 enhance)
O=C(CNCc1ccccc1)Nc1cccc(Cl)c1Cl	KCNQ2 block -6
Cc1ccc(C(=O)NCC(c2ccco2)N2CCc3ccccc32)cc1C (stereo not given)	KCNQ2 block -6.2
Cc1ccc(-c2csc3nc[nH]c(=S)c23)cc1	KCNQ2 enhance 14
CN(C(=O)COC(=O)c1c2c(nc3ccccc13)CCCC2)c1c(N)n(Cc2ccccc2)c(=O)[nH]c1=O	none (no result: KCNQ2 enhance)
O=C(NCCc1ccccc1)c1ccc2nc(-c3ccco3)c(-c3ccco3)nc2c1	none
CSc1ccccc1NS(=O)(=O)c1cccc2nonc12	none
COc1ccc(-c2nc(=S)[nH][nH]2)cc1	KCNQ2 block -8.4
Cc1cccc(C)c1OCc1cc(C(=O)N2CCC(C3CCCCC3)C2)no1 (stereo not given)	none (no result: KCNQ2 enhance)
O=C(NCc1cccnc1)Nc1cccc(Cl)c1Cl	none
COc1ccc(CCNC(=O)CCNC(=O)N2CC(=O)Nc3ccccc32)cc1	none (no result: KCNQ2 enhance)
COc1ccc(-c2cc(C(F)(F)F)n3nc(C(=O)NCc4ccco4)cc3n2)cc1OC	KCNQ2 block -5.6
COc1ccc(/C=N/N2CCN(c3ccccc3OC)CC2)cc1OC	none
COc1cc(-c2nc(-c3ccc4c(c3)-c3ccccc3S4(=O)=O)c(-c3ccccc3)[nH]2)cc(OC)c1OC	KCNQ2 block -7
O=C(NN1C(=O)/C(=C/c2cccc(O)c2)SC1=S)c1ccccc1O	KCNQ2 block -8.27
CCc1cc(=O)oc2cc(C)cc(OCC(=O)NCCCN3CCOCC3)c12	none (no result: KCNQ2 enhance)
CCCCN=C(Nc1ccc(Cl)cc1)c1cccnc1	none
CN(C)c1nc(C#N)nc(N(C)C)n1	none
O=C(CCc1ccccc1)c1ccc2c(c1)OCCCO2	none (no result: KCNQ2 enhance)
N#CC1(NC(=O)Cn2cc(C(F)(F)F)cc(Cl)c2=O)CCCCC1	none
CC1(C)Cc2c(C#N)c(NCc3ccco3)nc(-c3ccco3)c2CO1	none
Cc1ccc(OCCCCN2CCCCC2)c(C)c1	none
S=C(NCCc1ccccc1)Nc1nccs1	none (no result: KCNQ2 enhance)
CN(C)c1ccc(C(c2ccc(N(C)C)cc2)c2ccc([N+](=O)[O-])cc2)cc1	KCNQ2 block -6.6
O=C(CN(Cc1ccc(Cl)cc1)S(=O)(=O)c1ccccc1)NCC1CCCO1 (stereo not given)	none (no result: KCNQ2 enhance)
COc1cc(C(=O)NCC(c2ccco2)N2CCc3ccccc32)cc(OC)c1OC (stereo not given)	none (no result: KCNQ2 enhance)
CC(C)C(NC(=O)/C(=C/c1ccco1)NC(=O)c1ccc(Br)o1)C(=O)O (stereo not given)	none (no result: KCNQ2 enhance)
COc1cc(OC)cc(C(=O)N/N=C\c2ccoc2)c1	none
CCc1ccc(C(=O)CSc2n[nH]c(-c3ccncc3)n2)cc1	KCNQ2 enhance 6.27
CCc1ccc(CNC(=O)c2ccc(NC(=O)C3=CSCCO3)cc2)cc1	none
CCOc1cccc(CNCCO)c1OCc1ccc(Cl)cc1Cl	none
CCC/C=C(\CCC)C(NC(=O)c1ccc(C(=O)OC)cc1)c1ccc(C(=O)OC)cc1 (stereo not given)	KCNQ2 block -7.2
O=C(CNC(=O)c1ccncc1)N/N=C/c1ccc(O)cc1O	none
CCOC(=O)C1CCCN(C(=O)CCc2nnc(-c3ccc(C(C)=O)s3)o2)C1 (stereo not given)	none
O=S(=O)(NC(=NCc1ccccc1)c1ccccc1)c1ccccc1	none (no result: KCNQ2 enhance)
Cc1cc(Sc2ncnc(N)c2[N+](=O)[O-])ncn1	KCNQ2 block -5.9
CCn1c(SCc2ccccc2Cl)nc2ccccc21	KCNQ2 block -6.6
Cc1ccc(C(=O)N[C@@H](C)CN2C3=NC[C@H](C(C)C)N3C[C@H]2Cc2ccc(O)cc2)cc1Br	none (no result: KCNQ2 enhance)
CCOC(=O)c1c(N2C(=O)C3C4C=CC(C4)C3C2=O)sc2c1CCC(C)C2 (stereo not given)	KCNQ2 enhance 6.7
C/C(=N\NC(=O)c1nnn(-c2nonc2N)c1CN1CCCCCC1)c1ccc(Br)cc1	none (no result: KCNQ2 enhance)
CCOC(=O)c1cccc(OS(=O)(=O)Cc2ccccc2)c1	none
COc1cc(OC)cc(C(=O)NCCCCc2ccccc2)c1	KCNQ2 block -8.2
Cc1cc(C)c(C)c(S(=O)(=O)NCCCN2CCCC2=O)c1C	none
Cc1ccc(CN2CC(C(=O)N(C)CC(=O)Nc3cccc(F)c3)CC2=O)cc1 (stereo not given)	none
COc1cccc(C2c3c(oc4ccc(Cl)cc4c3=O)C(=O)N2c2cc(C)on2)c1OC (stereo not given)	KCNQ2 block -7.19
COc1ccc(NC(=O)c2cccc(N3C(=O)c4ccc(C(=O)Nc5ccc(OC)c(O)c5)cc4C3=O)c2)cc1O	none
COC(=O)c1ccc(C(=O)OC)c(N)c1	KCNQ2 block -5.66
O=c1c2ccccc2[nH]c(=S)n1CCN1CCCCC1	none
Cc1cccc(CN2CCN(C(c3ccccc3)c3ccc(Cl)cc3)CC2)c1 (stereo not given)	KCNQ2 block -5.94
